ALDH1A1 inh: ALDH1A1 (human) enzyme inhibition; P00352; Purified ALDH1A1, NADH fluorescence, propionaldehyde substrate; Potency, µM (top dose mostly 75.3 µM), inactives show at the highest dose activity, negative = inhibition, most hits filed as inhibitors; hit rate 7.3% among 220,000;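 further: potency means the concentration at half of the fitted maximal effect; plate controls were no enzyme wells and a reference inhibitor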
12-hLO inh: 12-hLO (ALOX12) enzyme inhibition. hit rate 0.12% among 150,000. AID 1452. purified 12-hLO, xylenol orange hydroperoxide absorbance. P18054. Potency, µM (titrated, usually from 57.1 µM), inactives show at the highest dose activity change, negative = inhibition, most hits filed as inhibitors; active means well fitted curve in the direction sought with a large enough effect; inconclusive means small, poorly fitted or top-dose-only effect, or another doubt; inactive means no such curve, though single readings can be large; an effect the other way counts as inactive or inconclusive; further: potency means the concentration at half of the fitted maximal effect; nearly all actives have a fitted effect of over 55% in size
Target sequence (P18054 whole entry, looked up): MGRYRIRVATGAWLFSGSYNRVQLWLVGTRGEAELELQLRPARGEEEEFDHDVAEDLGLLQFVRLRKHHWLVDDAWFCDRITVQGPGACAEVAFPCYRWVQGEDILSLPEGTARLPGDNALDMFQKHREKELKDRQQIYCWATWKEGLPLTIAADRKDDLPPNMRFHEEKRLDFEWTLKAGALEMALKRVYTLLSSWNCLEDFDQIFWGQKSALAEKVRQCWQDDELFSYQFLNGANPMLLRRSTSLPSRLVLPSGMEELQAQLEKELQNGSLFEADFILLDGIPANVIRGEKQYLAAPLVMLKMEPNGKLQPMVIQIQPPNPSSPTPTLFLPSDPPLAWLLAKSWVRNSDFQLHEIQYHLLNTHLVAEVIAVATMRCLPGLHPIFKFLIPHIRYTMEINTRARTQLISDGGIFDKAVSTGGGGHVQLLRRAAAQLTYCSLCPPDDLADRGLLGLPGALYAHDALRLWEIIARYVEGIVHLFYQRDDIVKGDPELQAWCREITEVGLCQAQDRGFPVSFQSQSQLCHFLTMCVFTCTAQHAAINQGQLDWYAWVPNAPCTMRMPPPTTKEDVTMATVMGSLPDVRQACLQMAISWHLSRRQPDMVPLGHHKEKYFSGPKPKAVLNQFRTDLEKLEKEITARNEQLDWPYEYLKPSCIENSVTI
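Purified human 12hLO (150 nM), preincubated 15 min with compound, then 40 uM arachidonic acid for 30 min, room temperature, Hepes pH 7.0 with 0.01% Triton X-100. Hydroperoxide detected by ferrous iron/xylenol orange; 573/405 nm absorbance ratio gives reaction progress.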
IMPase Li inh: cell-permeable IMPase inhibitors with lithium potentiation; AID 1457; hit rate 0.35% among 210,000; Potency, µM (doses to about 59.4 µM), without a hit: at the highest dose activity, negative = IMPase inhibition, hits mostly inhibitors; CHO-M1 cells, IP1 TR-FRET (IP-One), carbachol + lithium; active means well fitted curve in the direction sought with a large enough effect; inconclusive means small, poorly fitted or top-dose-only effect, or another doubt; inactive means no such curve, though single readings can be large; an effect the other way counts as inactive or inconclusive;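 further: IP1 builds up when IMPase is blocked and the TR-FRET signal falls; potency means the concentration at half of the fitted maximal effect; plate controls were basal vehicle for no effect and high inhibitor control for full effect; nearly all actives have a fitted effect of over 50% in size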
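Test compounds were applied to CHO-M1 cells previously cultured for 16–30 h at 2000 per well. A small lithium amount accompanied them; after 30 min at 37C, IP1 was quantified by TR-FRET.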
HPGD inh: HPGD (human) dehydrogenase inhibition. P15428. purified HPGD, NADH fluorescence kinetic, PGE2 substrate. Potency, µM, inactives show top-dose activity change, negative = inhibition, actives largely listed as inhibitors. hit rate 4.3% among 150,000; further: potency means the concentration at half of the fitted maximal effect
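NADH formation kinetics: reaction with 30 uM PGE2 and 1 mM NAD+ (final), 20 nM enzyme, Tris-HCl pH 8 with Tween 20, after 15 min compound preincubation at room temperature. Fluorescence change, last versus first of five reads.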
PNC inhibitor: perinucleolar compartment assembly inhibition | PC3M PTB-GFP, PNC prevalence imaging, 16 h; hits give low values | hit rate 3.1% among 140,000 | AID 2417 | activity change (PNC), negative = inhibition, % at 10 µM;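 active means readout at or below -70, meaning at least 70% loss of cells showing the perinucleolar compartment, a nuclear body marking cancer cells; inconclusive means readout between -30 and a set limit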;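 further: plate controls were DMSO wells for no effect and camptothecin positive control wells for full effect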
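PC3M cells stably expressing PTB-GFP, 750–1000 cells/well, treated 16 h at 37 °C with compound (23 nl of library stock), in duplicate. After paraformaldehyde fixation and Hoechst stain, imaged at 20x; PNC prevalence scored by image analysis.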
IMPase cell inh: cell-permeable inhibitors of inositol monophosphatase (IMPase) | P97697 | CHO-M1 cells, IP1 accumulation, HTRF TR-FRET ratio | inhibition (IP1 accumulation), % at 46.1 µM | 120,000 tested, under 10 active; active means well fitted curve in the direction sought with a large enough effect in the signal ratio, not every such curve was filed as active; inconclusive means small, poorly fitted or top-dose-only effect, or a change in a side signal; inactive means no such curve, though single readings can be large or run the other way; the % refers to the signal ratio;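 further: cells stimulated with carbachol in lithium chloride buffer; plate controls were DMSO basal wells for no effect and reference inhibitor wells for full effect; higher means more IMPase inhibition seen as more IP1 and lower FRET ratio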
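CHO-M1 cells (CHO stably expressing M1 receptor), compound up to 46 uM final, stimulated with carbachol (50 uM as added) in buffer with 50mM LiCl, pH 7.4, 30 min at 37C. Cytosolic IP1 read by TR-FRET; AC50 from Hill fits.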
Active calls of the source: *; ! = not confirmed by another sample; [ ] = another dose, or the depositor's remark. Compounds with a hit are over-represented: about 11% of the library has one in this group of screens. Unless noted, the call rests on the fitted dose curve; in most records, active means well fitted inhibition curve with a large enough effect (not every such curve was filed as active); inconclusive means small, poorly fitted or top-dose-only effect, or another doubt; inactive means no such curve, though single readings can be large or run the other way. Unless noted, on the % scale 0 is the no-effect control and ±100 the full control effect.

`O=c1c(CCc2ccccc2)nc2cnc(N3CCNCC3)nc2n1-c1ccccc1` gave ALDH1A1 inh inconclusive and IMPase Li inh 7%.
For CO[C@H]1COC(=O)[C@H]2CCCN2C(=O)[C@@H](C)COC(=O)C/C=C\[C@@H]1C the results were ALDH1A1 inh 21%[13.5 µM].
Screening O=C(NC(Nc1nc2ccc([N+](=O)[O-])cc2s1)(C(F)(F)F)C(F)(F)F)c1ccccc1Cl returned ALDH1A1 inh inconclusive, 12-hLO inh inconclusive, IMPase Li inh 22%, HPGD inh -2%, PNC inhibitor -119* and IMPase cell inh 15.
Screening Cc1nn(C)c2nc(NNC(=O)Nc3cc(Cl)nc(Cl)c3)cc(C(C)C)c12 returned ALDH1A1 inh 4%, 12-hLO inh -6%[0.00818 µM], IMPase Li inh 20% and HPGD inh -9%.
For CC(c1ccccc1)n1cc(C(=O)NCC2CCCO2)nn1 (stereo not given) the results were ALDH1A1 inh 0%, 12-hLO inh 6%, IMPase Li inh 2%, HPGD inh -12%, PNC inhibitor -100* and IMPase cell inh -1.
Screening COCCOC(=O)C(C#N)c1nc2ccccc2nc1N1CCN(Cc2ccccc2)CC1 (stereo not given) returned ALDH1A1 inh inconclusive, 12-hLO inh -2%, IMPase Li inh 37%[38.3 µM], HPGD inh -12%, PNC inhibitor inconclusive and IMPase cell inh 15.
`COc1ccccc1S(=O)(=O)Nc1cccc(-c2nnc3n2CCCCC3)c1` gave ALDH1A1 inh 11%, 12-hLO inh -6%, IMPase Li inh 13%[38.3 µM], HPGD inh -20%, PNC inhibitor -13 and IMPase cell inh 7.
Screening Clc1ccc2c(c1)-c1nnc(Br)n1-c1ccccc1S2 returned ALDH1A1 inh -13%, 12-hLO inh -4%, IMPase Li inh 9%, HPGD inh 18µM*, PNC inhibitor -100* and IMPase cell inh 0.
For COc1cccc([C@@H]2Oc3ccc(OC)cc3/C(=N/O[C@@H](C)c3cn([C@H]4COC[C@H]4O)nn3)[C@@H]2O)c1 the results were ALDH1A1 inh 0%[13.5 µM].
COc1cccc(Cn2c(=O)c(-c3ccc(Cl)cc3)nc3cnc(N(C)C)nc32)c1 was read as ALDH1A1 inh inconclusive, 12-hLO inh 1%, IMPase Li inh 9% and HPGD inh -20%.
Screening CC1CN(c2c(F)c(N)c3c(=O)c(C(=O)O)cn(C4CC4)c3c2F)CC(C)N1 (stereo not given) returned ALDH1A1 inh 8%, 12-hLO inh -1%[0.00818 µM], IMPase Li inh 16% and HPGD inh -11%.
Screening Cc1ccc(S(=O)(=O)NCC23C=CC(O2)C2C(=O)N(c4ccccc4)C(=O)C23)cc1 (stereo not given) returned ALDH1A1 inh 3.5µM*, 12-hLO inh -5%, IMPase Li inh 22%[38.3 µM], HPGD inh inconclusive, PNC inhibitor 9 and IMPase cell inh 3.
For Cc1cccc2cc(CN(CCCN3CCOCC3)Cc3nnnn3C(C)(C)C)c(=O)[nH]c12 the results were ALDH1A1 inh 25µM*, 12-hLO inh -1%, IMPase Li inh 30%[38.3 µM], HPGD inh -5%, PNC inhibitor 38 and IMPase cell inh 0.
Screening Cc1cccc(N/N=C/c2ccccc2O)c1 returned ALDH1A1 inh 25µM*, 12-hLO inh -28%, IMPase Li inh 0%, HPGD inh inconclusive and PNC inhibitor 12.
CC(C)CO/N=C1/C[C@@H](O)[C@@H](O)[C@@H]2[C@H]3C(=O)N(c4ccc(F)cc4F)C(=O)[C@@H]3CC[C@H]12 was read as ALDH1A1 inh 5%[13.5 µM].
For COC(=O)c1ccc(C(/C=C/[C@@H](C)C(=O)N(C)C)NC(=O)OCc2ccccc2)cc1 (stereo not given in full) the results were ALDH1A1 inh inconclusive, 12-hLO inh 0%, IMPase Li inh -9% and HPGD inh -13%.
`COC(=O)c1cccc(-n2nnnc2SCC(=O)Nc2nc3c(s2)CCCC3)c1` gave ALDH1A1 inh inconclusive, 12-hLO inh -8%, IMPase Li inh 37%[38.3 µM], HPGD inh 20µM*, PNC inhibitor 26 and IMPase cell inh 5.
CC(=O)N1CCC(=NNS(=O)(=O)c2cccc([N+](=O)[O-])c2)CC1 was read as ALDH1A1 inh 11µM*, 12-hLO inh -7%, IMPase Li inh 16%[38.3 µM], HPGD inh -14%, PNC inhibitor -2 and IMPase cell inh -10.
For Cn1c(=NC(=O)CCl)sc2ccccc21 the results were ALDH1A1 inh 0.71µM*, 12-hLO inh -2%, IMPase Li inh -9%[38.3 µM], HPGD inh -12%, PNC inhibitor inconclusive and IMPase cell inh 0.
Screening Cc1ccc(NC(=O)Nc2c(C)n(C)n(-c3ccccc3)c2=O)c(Cl)c1 returned IMPase cell inh 0.
For CCN(CC)c1ccc(C(=S)NCc2ccccc2)cc1 the results were ALDH1A1 inh 10µM* and IMPase Li inh 11%.
Screening CCCC[C@@H]1CN2[C@H](c3ccc(Br)cc3)[C@@H](C)CC[C@H]2C(=O)O1 returned ALDH1A1 inh 4%[13.5 µM].
Screening CC1=C(C(=O)OCc2ccccc2)C(c2ccccc2)NC(=O)N1CCCCCC(=O)O (stereo not given) returned ALDH1A1 inh 0%, 12-hLO inh -1%, IMPase Li inh 6%, HPGD inh -10% and PNC inhibitor -80*.
For CC(C)(C)c1ccc(O)c(CN(Cc2cc(C(C)(C)C)ccc2O)c2ccccc2)c1 the results were ALDH1A1 inh 8%[13.5 µM], 12-hLO inh 3%[11.4 µM], IMPase Li inh 7% and HPGD inh -10%.
Cc1ccc(NC(=O)c2ccc3c(c2)C(=O)N(CC2CCCO2)C3=O)cc1C (stereo not given) was read as ALDH1A1 inh 3.2µM* and IMPase Li inh 22%.
Cc1ccc(Cl)cc1NC(=O)CC1Sc2ccccc2NC1=O (stereo not given) was read as IMPase cell inh -2.
CC1(C)CC(=O)C2=C(C1)NC(SCC(=O)Nc1ccccc1)=C(C#N)C21CCCCC1 was read as ALDH1A1 inh 22µM*, 12-hLO inh 5%, IMPase Li inh 7%[38.3 µM], HPGD inh inconclusive, PNC inhibitor 9 and IMPase cell inh 10.
For O=C(Cn1nc(C(=O)O)c2ccccc2c1=O)NCCC1=CCCCC1 the results were ALDH1A1 inh -1%, 12-hLO inh -3%, IMPase Li inh 27%[38.3 µM], HPGD inh -24%, PNC inhibitor 5 and IMPase cell inh -4.
Screening O=C(c1ccc(N2C(=O)C3CC=C(Cl)CC3C2=O)cc1)N1CCOCC1 (stereo not given) returned ALDH1A1 inh -2% and IMPase Li inh -3%.
Screening O=C(Nc1sc2c(c1C(=O)O)CCC2)c1ccco1 returned ALDH1A1 inh -5%, 12-hLO inh 1%, IMPase Li inh -23%[38.3 µM], HPGD inh 22µM*, PNC inhibitor -24 and IMPase cell inh 5.

Bioassay records as filed in PubChem.
